Records with an inconclusive call do not appear. Calls of active or inactive are those of the source. How the source made its calls, unless noted: active means hit-call score of the fitted dose curve at least 0.9, where 1 is the maximum; inactive means score below 0.9.

Assay [1] is described as follows: ACEA_ER_80hr: ACEA Biosciences xCELLigence Real-Time Cell Analysis on Estrogen Receptor Agonism for Proliferation (AID 2282667; active means hit-call score of the fitted dose curve at least 0.9, where 1 is the maximum). The settings on record: T47D proliferation, impedance (xCELLigence), 80 h. In a few lines: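 Real-time electrical impedance tracked growth of the human breast line T47D, with the 80 h post-dosing value used. Dosing spanned eight 1:4 steps down from a 100 uM final top concentration, run in duplicate.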

Assay [2] is described as follows: APR_HepG2_CellCycleArrest_24hr: Apredica 24-hour HepG2 Assay for Cell Cycle Arrest (AID 2282905).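 Further: cell cycle arrest scored as ratio of 2N to 4N nuclear DNA content.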 The settings on record: imaging, actives raise or lower the signal. In a few lines:
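HepG2 cells were exposed to compounds at 0.39–200 uM (ten concentrations, duplicate) in 0.5% v/v DMSO for 24 hr. After formaldehyde fixation and Triton permeabilization, Hoechst 33342-stained nuclei were imaged at 20x; DNA content was quantified, with bidirectional fitting against DMSO.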

The nature of assay [3]: APR_HepG2_NuclearSize_24hr: Apredica 24-hour HepG2 Assay for Nuclear Size (AID 2282907). The settings on record: high-content imaging, actives raise or lower the signal. In a few lines: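 HepG2 human liver cells were exposed for 24 hr to compounds at 0.39–200 uM (ten concentrations, duplicate) in 0.5% v/v DMSO. They were then formaldehyde-fixed, Triton-permeabilized and Hoechst 33342-stained, and nuclear diameter was imaged at 20x. Bidirectional fits were made against DMSO.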

A short description of assay [4]: APR_HepG2_CellLoss_24hr: Apredica 24-hour HepG2 Assay for Cell Loss (AID 2282908).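 On AC50: fit in both directions so a hit may be cell loss or gain.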 The settings on record: high-content imaging. Summed up: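 Compounds were tested at 0.39–200 uM in duplicate with 0.5% v/v DMSO final. Cells were then fixed in 3.7% formaldehyde, Hoechst 33342 nuclei were imaged at 20x by HCS, and cell number was fitted bidirectionally against DMSO.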

Assay [5] in a line: APR_HepG2_MicrotubuleCSK_24hr: Apredica 24-hour HepG2 Assay for Microtubule CSK Stabilty (AID 2282909). The settings on record: HepG2 microtubule cytoskeleton imaging, actives raise or lower the signal. In a few lines: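 HepG2 cells exposed 24 h to compounds at 0.39–200 uM (duplicate, 0.5% v/v DMSO final), then fixed, permeabilized and immunostained for alpha-tubulin with Hoechst 33342. Cytoskeleton imaged at 20x; bidirectional fit versus DMSO baseline.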

The nature of assay [6]: APR_HepG2_MitoticArrest_24hr: Apredica 24-hour HepG2 Assay for Mitotic Arrest (AID 2282910). The settings on record: high-content imaging, actives raise or lower the signal. Summed up:
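HepG2 cells, 24 h exposure at 0.39-200 uM (10 concentrations, duplicate, 0.5% DMSO). Fixed, stained for phospho-histone H3 with Hoechst; imaged by high-content microscopy, bidirectional fit versus DMSO.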

The nature of assay [7]: APR_HepG2_MitoMembPot_24hr: Apredica 24-hour HepG2 Assay for Mitochondrial Membrane Potential (AID 2282911). The settings on record: imaging, actives raise or lower the signal. In a few lines: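 Cells are dosed for 24 hr across 0.39 to 200 uM with solvent held at 0.5% DMSO. They are then stained with 250 nM MitoTracker Red CMXRos for 30 min, fixed in 3.7% formaldehyde and imaged.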

Assay [8] is described as follows: APR_HepG2_p53Act_24hr: Apredica 24-hour HepG2 Assay for p53 Activation (AID 2282913).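 Further: p53 protein immunofluorescence averaged per cell in HepG2 with Hoechst nuclei.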 The settings on record: high-content imaging, actives raise or lower the signal. Summed up:
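Human HepG2 liver cells; 24 hr cpd treatment, 0.39–200 uM, 0.5% DMSO final. Fixed in 3.7% formaldehyde, permeabilized with 0.5% Triton X-100, stained with anti-p53/Cy5 plus Hoechst 33342. Six images per well at 20x; gain or loss vs DMSO.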

Assay [9] is described as follows: APR_HepG2_CellCycleArrest_72hr: Apredica 72-hour HepG2 Assay for Cell Cycle Arrest (AID 2282914). The settings on record: high-content imaging, actives raise or lower the signal. Summed up: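 Read-out is Hoechst-stained nuclear DNA content measured by automated fluorescence imaging (20x, six images per well), fitted in both directions relative to DMSO. Human HepG2 liver cells received 0.39–200 uM compound for 72 hr at 0.5% v/v DMSO.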

A short description of assay [10]: APR_HepG2_CellLoss_72hr: Apredica 72-hour HepG2 Assay for Cell Loss (AID 2282915). The settings on record: high-content imaging. Summed up:
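HepG2 cells exposed 72 h to compound at 0.39–200 uM (10 concentrations, duplicate) in 0.5% DMSO. Fixed with 3.7% formaldehyde and Hoechst 33342-stained. Imaged at 20x; nuclear count gives cell number, fitted bidirectionally versus DMSO.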

Assay [11] in a line: APR_HepG2_P-H2AX_72hr: Apredica 72-hour HepG2 Assay for H2AX Phosphorylation (AID 2282916).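 Further: phospho-histone H2A.x immunostain intensity per cell marking DNA damage.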 The settings on record: imaging, actives raise or lower the signal. Summed up: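 HepG2 human liver cells were exposed for 72 hr to compounds at 0.39–200 uM (10 concentrations, duplicate per plate) in 0.5% v/v DMSO. Fixed, permeabilized cells were immunolabeled for phospho-histone H2A.x with Hoechst 33342 and imaged by HCS fluorescence; bidirectional fit versus DMSO.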

The nature of assay [12]: APR_HepG2_MitoMembPot_72hr: Apredica 72-hour HepG2 Assay for Mitochondrial Membrane Potential (AID 2282917). The settings on record: imaging, actives raise or lower the signal. In a few lines: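 HepG2 cells dosed 72 hr with compound at 0.39–200 uM in duplicate, 0.5% v/v DMSO final. Mitochondria stained with 250 nM MitoTracker Red CMXRos for 30 min before formaldehyde fixation, imaged by high-content fluorescence; bidirectional fit versus DMSO.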

Assay [13] is described as follows: APR_HepG2_MicrotubuleCSK_72hr: Apredica 72-hour HepG2 Assay for Microtubule CSK Stabilty (AID 2282919). The settings on record: HepG2 microtubule cytoskeleton, high-content imaging, actives raise or lower the signal. In a few lines: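 HepG2 cells were exposed 72 hr to compound at 0.39–200 uM in duplicate (0.5% DMSO final), then fixed and permeabilized. Alpha-tubulin immunofluorescence was imaged by high-content microscopy, with bidirectional fitting against DMSO and taxol as positive control.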

Assay [14] is described as follows: APR_HepG2_P-H2AX_24hr: Apredica 24-hour HepG2 Assay for H2AX Phosphorylation (AID 2282920). The settings on record: high-content imaging, actives raise or lower the signal. Summed up: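 HepG2, 24 hr, cpd 0.39–200 uM (10 conc, duplicate), DMSO 0.5% v/v final. Fix 3.7% formaldehyde, Triton X-100 permeabilize, anti-phospho-H2A.x 1:200 + Hoechst 2 ug/mL. Imaged, bidirectional fit vs DMSO.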

Assay [15] can be described thus: APR_HepG2_StressKinase_72hr: Apredica 72-hour HepG2 Assay for Stress Kinase (AID 2282921). The settings on record: HepG2 stress kinase (phospho-c-Jun) imaging, actives raise or lower the signal. Summed up: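 Cells were exposed for 72 h to ten concentrations (0.39–200 uM, duplicate) at 0.5% v/v DMSO final, then fixed with 3.7% formaldehyde, permeabilized and immunostained for phospho-c-Jun (Cy3 secondary) with Hoechst nuclear counterstain.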

Assay [16] can be described thus: APR_HepG2_StressKinase_24hr: Apredica 24-hour HepG2 Assay for Stress Kinase (AID 2282922). The settings on record: HepG2 stress kinase (phospho-c-Jun) imaging, actives raise or lower the signal. In a few lines:
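HepG2 cells exposed 24 h to 0.39–200 uM compound in duplicate (0.5% v/v DMSO final). Cells fixed in 3.7% formaldehyde, permeabilized and immunostained for phospho-c-Jun; read by high-content fluorescence imaging, fitted bidirectionally against DMSO.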

Assay [17] is described as follows: APR_HepG2_p53Act_72hr: Apredica 72-hour HepG2 Assay for p53 Activation (AID 2282923).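 Further: average cellular p53 protein immunofluorescence intensity in HepG2 cells.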 The settings on record: high-content imaging, actives raise or lower the signal. In a few lines: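 Cells were dosed for 72 hr with compounds at 0.39–200 uM in duplicate (final DMSO 0.5% v/v), then fixed in 3.7% formaldehyde, permeabilized with Triton X-100 and immunostained for p53 (Cy5) with Hoechst 33342 nuclear counterstain.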

As to `CCC1(c2ccccc2)C(=O)N=C(O)NC1=O` (stereo unspecified), the compound was classed as inactive in [1], in assay [2], in assay [3], in assay [4], in assay [5] and in assay [6]. Also, the compound was called inactive in [7], in assay [8], in [9], in assay [10], in assay [11] and in assay [12]. Also, the compound was called inactive in assay [13], in assay [14], in assay [15], in [16] and in [17].
For the compound `c1ccc2c(c1)Nc1ccccc1S2`, the call in assay [1], in assay [3], in assay [4], in [5], in assay [6] and in [8] was inactive. In addition, the compound was classed as inactive in assay [9], in assay [11], in assay [13], in [14], in [15] and in assay [16]. Also, the compound was classed as inactive in [17]. The concentration at half-maximal activity (AC50) was 9.76 µM (active) in [2], 107 µM (active) in [7], 47 µM (active) in assay [10] and 123 µM (active) in [12].
As for `CCOC(=O)c1ccccc1C(=O)OCC`, the compound was classed as inactive in assay [1], in assay [2], in assay [3], in [4], in [5] and in assay [6]. The compound was called inactive in assay [7], in assay [8], in assay [9], in assay [10], in assay [11] and in [12]. For the same compound, the call in assay [13], in [14], in assay [15], in [16] and in assay [17] was inactive.
For the compound `CCOP(=S)(Oc1ccc([N+](=O)[O-])cc1)c1ccccc1` (stereo unspecified), the compound was called inactive in [1], in [2], in assay [3], in assay [5], in assay [6] and in assay [7]. For the same compound, the compound was called inactive in [9], in [11], in assay [12], in assay [13], in [14] and in assay [15]. Besides, the call in assay [16] was inactive. For the same compound, the concentration at half-maximal activity (AC50) in [4] was 41.1 µM (active); in assay [10], 27.7 µM (active).
As to `O=C(O)C1C(C(=O)O)C2(Cl)C(Cl)=C(Cl)C1(Cl)C2(Cl)Cl` (stereo unspecified), the compound was called inactive in assay [1], in assay [2], in assay [3], in assay [4], in assay [5] and in [6]. Moreover, the call in [7], in [8], in assay [9], in assay [10], in assay [11] and in assay [14] was inactive. Besides, the outcome in assay [15], in assay [16] and in assay [17] was inactive.
In the case of `CC(C)(C)OOC(C)(C)C`, the call in assay [1], in assay [2], in assay [3], in assay [4], in assay [5] and in assay [6] was inactive. Moreover, the compound was called inactive in assay [7], in [8], in [9], in assay [10], in assay [11] and in assay [12]. Further, the compound was called inactive in assay [13], in assay [14], in [15], in [16] and in assay [17].
Turning to `Cc1ccc(N)cc1N`, the result in [1], in assay [2], in [3], in assay [4], in assay [5] and in assay [6] was inactive. Further, the result in [7], in assay [8], in assay [9], in assay [10], in assay [11] and in assay [12] was inactive. Also, the compound was called inactive in [13], in assay [14], in assay [15], in assay [16] and in assay [17].
For `CCCCc1ccccc1`, the outcome in assay [1], in assay [2], in [3], in [4], in assay [5] and in assay [6] was inactive. In addition, the compound was classed as inactive in [7], in assay [9], in assay [10], in [11], in assay [12] and in assay [13]. For the same compound, the call in [14], in [15] and in [16] was inactive.
Turning to `Cc1ccc(O)cc1C`, the compound was classed as inactive in [1], in assay [4], in [6], in [7], in [8] and in [10]. Moreover, the compound was called inactive in assay [11], in assay [12], in [14], in assay [15], in [16] and in [17].
In the case of `CCN(CC)c1ccccc1`, the call in assay [1], in [2], in [3], in assay [4], in assay [5] and in assay [6] was inactive. Moreover, the call in [7], in [8], in [9], in assay [10], in assay [11] and in assay [12] was inactive. Moreover, the call in assay [13], in assay [14], in assay [15], in assay [16] and in assay [17] was inactive.
In the case of `Cc1cccc(N)c1`, the compound was called inactive in [1], in assay [2], in [3], in assay [4], in assay [5] and in [6]. The compound was called inactive in assay [7], in assay [8], in assay [9], in assay [10], in [11] and in [12]. Further, the compound was called inactive in assay [13], in assay [14], in assay [15], in assay [16] and in assay [17].
In the case of `O=C(O)C(Cl)Cl`, the call in assay [1], in assay [2], in [3], in assay [4], in assay [5] and in assay [6] was inactive. The outcome in assay [7], in [9], in assay [10], in assay [11], in assay [12] and in assay [13] was inactive. Also, the call in [14], in [15] and in [16] was inactive.

The values are drawn from PubChem BioAssay (EPA / NIEHS).
